Inconclusive results are not listed. A number with no mark means an inactive call. Calls of active or inactive are those of the source. Calls come from the whole dose curve; as a rule, active = well fitted inhibition curve with a large enough effect; inconclusive = small, poorly fitted or top-dose-only effect; inactive = no such curve, though single readings can be large or run the other way.
Assay: S16 Schwann cell PMP22 intronic element firefly luciferase assay (AID 624032); note: nearly all actives have a fitted effect of over 30% in size
Details: S16 rat Schwann cells, PMP22 element FLuc, 24 h; series mostly up to 57.5 µM; activity change, negative = inhibition: at the top concentration
Description: Charcot-Marie-Tooth-Association [CMTA]
National Center for Advancing Translational Sciences [NCATS]
Charcot-Marie-Tooth (CMT) disease was first characterized by Jean-Martin Charcot and Pierre Marie in France and, independently, by Howard Henry Tooth in England in 1886. CMT is one of the most common inherited neurological diseases, affecting approximately 1 in 2,500 Americans. […] The most prevalent type of CMT is known as CMT1A and caused by a duplication of the PMP22 gene which leads to over-expression of this protein. PMP22 is a glycosylated intrinsic membrane protein accounting for 2-5% of the myelin protein content, and its over-expression results in demyelination and subsequently axonal loss.
A pair of cellular transcription-based assays was developed in the S16 rat Schwann cell lines (Hai, M., et al., 2002) stably transfected with orthogonal reporters - firefly luciferase (Fluc) and beta-lactamase (beta-Lac) - whose expression is driven by an intronic regulatory element of the PMP22 gene (Jones, E.A., et al., 2011) to recapitulate endogenous expression of PMP22. The current assay employs Fluc to report on PMP22 expression. A comprehensive library of approved drugs, the NCGC Pharmaceutical Collection (Huang, R., et al., 2011), was screened in the cross-validating platform of the orthogonal reporter assays to identify drug modulators inhibitory towards PMP22 expression.
A set of counter-screens was devised to address non-specific activity of the library. An ATP-dependent CellTiter-Glo assay (developed by Promega Corp) was utilized to control cell viability. In addition, biochemical Fluc enzyme assay was performed to assess direct inhibition of the Fluc enzymatic activity.
Hai, M., Muja, N., DeVries, G.H., Quarles, R.H. and Patel, P.I. Comparative analysis of Schwann cell lines as model systems for myelin gene transcription studies. J Neurosci Res, 2002. 69(4): pp 497-508
Huang, R., Southall, N., Wang, Y., Yasgar A., Shinn P., Jadhav, A. , Nguyen, D.-T. and Austin, C.P., The NCGC pharmaceutical collection: a comprehensive resource of clinically approved drugs enabling repurposing and chemical genomics. Sci Transl Med, 2011. 3(80): p. 80ps16.
S16 Schwann cell PMP22 intronic element firefly luciferase assay
The FLuc-expressing S16 cells were seeded in white solid 1536-well plates at between 500-750 cells/4uL in DMEM medium containing 10% FBS, w/o phenol red. After overnight incubation at 37 degree Celsius/5% C02, 23 nL of compounds or DMSO were delivered to each well using a pin tool, followed by 24h-incubation at 37 degree Celsius/5% C02. Then 4 uL ONE-Glo luminescent substrate mix (Promega) was added to each well. Luminescence was measured on a ViewLux plate reader (Perkin Elmer). The % activity was determined by normalizing to the average readings of PTC124 (a positive control) - treated cells relative to DMSO-treated cells (0% Activity). The concentration-effect curves were then classified based on curve quality (r2), response magnitude and degree of measured activity.
Potency is the fitted concentration of half-maximal effect.

Structure (SMILES)	activity change, negative = inhibition	Potency
CCOC(=O)O[C@]1(C(=O)OCCl)CC[C@@H]2[C@H]3CCC4=CC(=O)C=C[C@]4(C)[C@@H]3[C@@H](O)C[C@@]21C	-12.9%	
NCCS	-24%	
COCCCCC(=NOCCN)c1ccc(C(F)(F)F)cc1	-28%	
CC(C)OC(=O)C(C)(C)Oc1ccc(C(=O)c2ccc(Cl)cc2)cc1	5.57%	
CCn1cc(C(=O)O)c(=O)c2ccc(C)nc21	14%	
O=c1[nH]cnc2c1ncn2[C@H]1CC[C@@H](CO)O1	-25.8%	
CC(=O)c1ccc(S(=O)(=O)NC(=O)NC2CCCCC2)cc1	-4.45%	
C[C@@H](O)[C@H]1C(=O)N2C(C(=O)O)=C(S[C@@H]3CN[C@H](C(=O)N(C)C)C3)[C@H](C)[C@H]12	2.94%	
CC1(C)O[C@H]2C[C@@H]3[C@H]4CCC5=CC(=O)C=C[C@]5(C)[C@@]4(F)[C@@H](O)C[C@]3(C)[C@]2(C(=O)CO)O1	1.61%	
O=C1NCC2(CCN(CCc3ccccc3)CC2)O1	10.1%	
Cc1cccc(C)c1OCC(C)N (centres undefined)	-12.2%	
CCCCC1C(=O)N(c2ccccc2)N(c2ccccc2)C1=O		inactive
CCCCCN(C)CCC(O)(P(=O)(O)O)P(=O)(O)O	12.2%	
O=C(O)Cc1cccc2ccccc12	0.533%	
CCN(CC)C(=O)c1ccc(O)c(OC)c1		inactive
COc1ccccc1N1CCN(CCCNc2cc(=O)n(C)c(=O)n2C)CC1	19.1%	
O=C(O)c1cc(-c2ccccc2)nc2ccccc12	66%	

Structure (SMILES)	activity change, negative = inhibition	Potency
CCN1CCC[C@H]1CNC(=O)c1cc(S(N)(=O)=O)ccc1OC	8.76%	
CC1=C(/C=C/C(C)=C/C=C/C(C)=C/C(=O)Nc2ccc(O)cc2)C(C)(C)CCC1		4.05 µM (active)
C[N+](C)(C)CCCCCC[N+](C)(C)C	-2.59%	
COc1cc2ncnc(Nc3ccc(F)c(Cl)c3)c2cc1OCCCN1CCOCC1		36.1 µM (active)
Cc1cnc(C(=O)O)c[n+]1[O-]	-8.12%	
O=C(NCCN1CCOCC1)c1ccc(Cl)cc1	3.66%	
CCN(CC)CCNC(=O)c1ccc(N)cc1	-6.58%	
CCCNC(=O)NS(=O)(=O)c1ccc(Cl)cc1	47.6%	
CC(C)NCC(O)COc1cccc2[nH]ccc12 (centres undefined)	3.17%	
CC(C)(C)c1ccc(C(O)CCCN2CCC(C(O)(c3ccccc3)c3ccccc3)CC2)cc1 (centres undefined)	22%	
O=C(O)CCc1nc(-c2ccccc2)c(-c2ccccc2)o1	16.7%	
CC(=O)CCCCn1c(=O)c2c(ncn2C)n(C)c1=O	3.68% [at 25.7 µM]	
CCN(CC)CCOC(=O)c1ccc(N)cc1	-13% [at 25.7 µM]	
NC(N)=Nc1nc(CSCC/C(N)=N/S(N)(=O)=O)cs1	-10%	
O=C1NC(=O)C(c2ccccc2)(c2ccccc2)N1	10.1%	
CC(=O)N[C@@H](CS)C(=O)O	41.2%	
CN(C)CCC(c1ccccc1)c1ccccn1 (centres undefined)	51.9%	

— PubChem BioAssay (NCATS)
